Data reported in ChEMBL document CHEMBL3988442, “University of Dundee, Small-Polar-MMV Screening Library” (2021).
For some assays here: Results with a measured potency or affinity are listed apart.

How the values were obtained:
Parameters in all cases: scale not given: direction of the effect not stated beside the values
[1] = target: Protein translocase subunit SecA (Escherichia coli (strain K12)) (UniProt P10408); test: Assay to Identify E. coli SecA ATPase Inhibitors; format: functional; conditions: 30 µM
[2] = target: T1, Ubiquitin-activating enzyme e1, putative (Leishmania donovani (strain BPK282A1)) (UniProt E9BSI1); test: Leishmania donovani Ubiquitin Activating Enzyme (LdE1); format: functional; conditions: 30 µM
T1 sequence (whole entry): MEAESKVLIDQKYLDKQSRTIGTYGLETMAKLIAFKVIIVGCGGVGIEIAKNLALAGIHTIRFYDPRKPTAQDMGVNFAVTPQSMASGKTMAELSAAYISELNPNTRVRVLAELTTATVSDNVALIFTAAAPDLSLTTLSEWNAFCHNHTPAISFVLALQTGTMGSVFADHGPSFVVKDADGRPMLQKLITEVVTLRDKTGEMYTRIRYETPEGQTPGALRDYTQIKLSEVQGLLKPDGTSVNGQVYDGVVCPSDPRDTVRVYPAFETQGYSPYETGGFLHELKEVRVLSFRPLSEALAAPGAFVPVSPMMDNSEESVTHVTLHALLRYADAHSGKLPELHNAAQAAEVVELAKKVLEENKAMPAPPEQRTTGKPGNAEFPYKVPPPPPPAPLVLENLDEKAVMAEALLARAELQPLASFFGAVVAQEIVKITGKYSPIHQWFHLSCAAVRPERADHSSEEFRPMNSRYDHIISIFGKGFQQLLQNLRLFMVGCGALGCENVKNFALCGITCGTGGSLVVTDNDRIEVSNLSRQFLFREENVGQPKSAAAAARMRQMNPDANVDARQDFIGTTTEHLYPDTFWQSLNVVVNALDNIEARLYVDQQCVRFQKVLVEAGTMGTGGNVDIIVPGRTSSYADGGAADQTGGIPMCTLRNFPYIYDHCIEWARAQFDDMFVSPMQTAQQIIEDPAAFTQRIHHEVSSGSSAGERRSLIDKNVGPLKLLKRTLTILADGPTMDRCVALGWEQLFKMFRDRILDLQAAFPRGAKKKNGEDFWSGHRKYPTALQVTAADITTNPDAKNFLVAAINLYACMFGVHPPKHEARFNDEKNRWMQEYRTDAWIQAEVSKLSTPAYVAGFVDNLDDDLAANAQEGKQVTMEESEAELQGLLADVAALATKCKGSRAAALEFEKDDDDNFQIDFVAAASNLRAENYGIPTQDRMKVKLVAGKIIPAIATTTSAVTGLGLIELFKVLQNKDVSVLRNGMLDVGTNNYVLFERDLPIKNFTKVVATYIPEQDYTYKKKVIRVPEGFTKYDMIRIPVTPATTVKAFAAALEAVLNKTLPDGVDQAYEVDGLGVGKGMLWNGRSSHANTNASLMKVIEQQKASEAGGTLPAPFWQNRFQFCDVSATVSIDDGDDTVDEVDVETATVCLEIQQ

[3] = target: AMP-activated protein kinase, AMPK (Homo sapiens) (UniProt P54646+O43741+P54619+Q9UGJ0+Q9Y478+Q13131+Q9UGI9); test: AMP-dependent Kinase enzyme assay. An in vitro enzyme assay that detects ADP turnover that is directly proportional to AMPK activity. This uses naive AMPK that is activated during the assay with MK-8722; format: functional; conditions: 30 µM
[4] = target: Sialic acid-binding Ig-like lectin 9 (Homo sapiens) (UniProt Q9Y336); test: Hs-Siglec9 ALPHAscreen SOP 20170721; conditions: 10 µM
[5] = system: Trypanosoma cruzi; test: Trypanosoma cruzi phosphomannomutase and mannose-1-phosphate guanylyltransferase assay; format: functional; conditions: 10 µM
[6] = target: T2, Arginase-2, mitochondrial (Homo sapiens) (UniProt P78540); test: in vitro enzyme assay to detect the production of urea directly proportional to the activity of Arginase II; format: functional; conditions: 33.3 µM; note: in the data most compounds retested in dose-response had high values
T2 sequence (whole entry): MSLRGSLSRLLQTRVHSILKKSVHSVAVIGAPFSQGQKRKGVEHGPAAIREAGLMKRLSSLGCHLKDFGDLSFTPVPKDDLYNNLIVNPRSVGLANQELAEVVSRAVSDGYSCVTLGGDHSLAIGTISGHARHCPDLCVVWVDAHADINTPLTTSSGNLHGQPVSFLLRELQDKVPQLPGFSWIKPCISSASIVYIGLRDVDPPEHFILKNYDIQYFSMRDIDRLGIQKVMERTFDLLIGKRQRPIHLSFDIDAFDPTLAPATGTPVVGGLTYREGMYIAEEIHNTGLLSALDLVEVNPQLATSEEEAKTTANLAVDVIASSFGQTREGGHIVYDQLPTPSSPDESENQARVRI

[7] = target: T3, Proteasome subunit beta (Trypanosoma cruzi) (UniProt O96673); test: Trypanosoma cruzi proteasome chymotrypsin-like activity (TcProtChymo) assay.; note: in the data most compounds retested in dose-response had high values; format: functional; conditions: 9.37 µM
T3 sequence (whole entry): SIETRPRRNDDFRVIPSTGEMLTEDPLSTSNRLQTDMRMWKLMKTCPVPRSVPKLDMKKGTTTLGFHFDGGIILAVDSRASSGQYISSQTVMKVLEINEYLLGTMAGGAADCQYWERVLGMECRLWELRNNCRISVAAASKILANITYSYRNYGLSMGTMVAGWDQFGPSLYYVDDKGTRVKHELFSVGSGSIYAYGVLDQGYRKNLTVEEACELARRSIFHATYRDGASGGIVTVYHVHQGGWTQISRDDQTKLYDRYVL

[8] = species: Homo sapiens; test: To identify inhibition of the IFN signalling (Jak-Stat) pathway via expression of an eGFP reporter gene under the control of an IFN-stimulated response element (ISRE) containing MxA promoter.; format: functional; conditions: 30 µM
[9] = target: T4, Tyrosyl-tRNA synthetase, putative (Trypanosoma cruzi (strain CL Brener)) (UniProt Q4DSP6); test: Trypanosoma cruzi tyrosyl tRNA synthetase (TcYRS) _High Tyrosine SOP; format: functional; conditions: 30 µM; note: in the data most compounds retested in dose-response had high values
T4 sequence (whole entry): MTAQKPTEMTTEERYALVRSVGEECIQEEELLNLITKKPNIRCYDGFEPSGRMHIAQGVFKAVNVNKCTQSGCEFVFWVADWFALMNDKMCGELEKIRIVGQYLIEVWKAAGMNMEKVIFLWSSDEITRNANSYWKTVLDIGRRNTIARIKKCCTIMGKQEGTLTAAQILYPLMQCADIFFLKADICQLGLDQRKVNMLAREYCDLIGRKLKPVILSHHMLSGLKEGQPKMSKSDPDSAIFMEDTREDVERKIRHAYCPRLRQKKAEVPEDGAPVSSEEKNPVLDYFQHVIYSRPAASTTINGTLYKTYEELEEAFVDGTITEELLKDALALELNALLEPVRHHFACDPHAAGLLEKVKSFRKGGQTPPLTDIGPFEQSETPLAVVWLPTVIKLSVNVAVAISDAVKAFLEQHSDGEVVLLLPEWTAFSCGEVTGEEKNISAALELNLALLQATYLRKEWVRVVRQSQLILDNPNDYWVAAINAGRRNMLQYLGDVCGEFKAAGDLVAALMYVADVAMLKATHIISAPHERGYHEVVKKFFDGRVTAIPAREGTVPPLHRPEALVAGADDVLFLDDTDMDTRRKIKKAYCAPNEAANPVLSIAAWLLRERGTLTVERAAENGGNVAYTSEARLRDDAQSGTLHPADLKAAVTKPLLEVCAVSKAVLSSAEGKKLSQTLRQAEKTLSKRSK

[10] = target: T4, Tyrosyl-tRNA synthetase, putative (Trypanosoma cruzi (strain CL Brener)); test: Trypanosoma cruzi tyrosyl tRNA synthetase (TcYRS) SOP; format: functional; conditions: 30 µM
[11] = target: Chromo domain-containing protein 1 (Saccharomyces cerevisiae (strain ATCC 204508 / S288c) (Baker's yeast)) (UniProt P32657); test: ScCHD-1 Enzyme Inhibition Assay; format: functional; conditions: 30 µM; note: in the data most compounds retested in dose-response had high values
Chromo domain-containing protein 1 (Saccharomyces cerevisiae (strain ATCC 204508 / S288c) (Baker's yeast)), sequence (P32657 whole entry, the tested form may be a part): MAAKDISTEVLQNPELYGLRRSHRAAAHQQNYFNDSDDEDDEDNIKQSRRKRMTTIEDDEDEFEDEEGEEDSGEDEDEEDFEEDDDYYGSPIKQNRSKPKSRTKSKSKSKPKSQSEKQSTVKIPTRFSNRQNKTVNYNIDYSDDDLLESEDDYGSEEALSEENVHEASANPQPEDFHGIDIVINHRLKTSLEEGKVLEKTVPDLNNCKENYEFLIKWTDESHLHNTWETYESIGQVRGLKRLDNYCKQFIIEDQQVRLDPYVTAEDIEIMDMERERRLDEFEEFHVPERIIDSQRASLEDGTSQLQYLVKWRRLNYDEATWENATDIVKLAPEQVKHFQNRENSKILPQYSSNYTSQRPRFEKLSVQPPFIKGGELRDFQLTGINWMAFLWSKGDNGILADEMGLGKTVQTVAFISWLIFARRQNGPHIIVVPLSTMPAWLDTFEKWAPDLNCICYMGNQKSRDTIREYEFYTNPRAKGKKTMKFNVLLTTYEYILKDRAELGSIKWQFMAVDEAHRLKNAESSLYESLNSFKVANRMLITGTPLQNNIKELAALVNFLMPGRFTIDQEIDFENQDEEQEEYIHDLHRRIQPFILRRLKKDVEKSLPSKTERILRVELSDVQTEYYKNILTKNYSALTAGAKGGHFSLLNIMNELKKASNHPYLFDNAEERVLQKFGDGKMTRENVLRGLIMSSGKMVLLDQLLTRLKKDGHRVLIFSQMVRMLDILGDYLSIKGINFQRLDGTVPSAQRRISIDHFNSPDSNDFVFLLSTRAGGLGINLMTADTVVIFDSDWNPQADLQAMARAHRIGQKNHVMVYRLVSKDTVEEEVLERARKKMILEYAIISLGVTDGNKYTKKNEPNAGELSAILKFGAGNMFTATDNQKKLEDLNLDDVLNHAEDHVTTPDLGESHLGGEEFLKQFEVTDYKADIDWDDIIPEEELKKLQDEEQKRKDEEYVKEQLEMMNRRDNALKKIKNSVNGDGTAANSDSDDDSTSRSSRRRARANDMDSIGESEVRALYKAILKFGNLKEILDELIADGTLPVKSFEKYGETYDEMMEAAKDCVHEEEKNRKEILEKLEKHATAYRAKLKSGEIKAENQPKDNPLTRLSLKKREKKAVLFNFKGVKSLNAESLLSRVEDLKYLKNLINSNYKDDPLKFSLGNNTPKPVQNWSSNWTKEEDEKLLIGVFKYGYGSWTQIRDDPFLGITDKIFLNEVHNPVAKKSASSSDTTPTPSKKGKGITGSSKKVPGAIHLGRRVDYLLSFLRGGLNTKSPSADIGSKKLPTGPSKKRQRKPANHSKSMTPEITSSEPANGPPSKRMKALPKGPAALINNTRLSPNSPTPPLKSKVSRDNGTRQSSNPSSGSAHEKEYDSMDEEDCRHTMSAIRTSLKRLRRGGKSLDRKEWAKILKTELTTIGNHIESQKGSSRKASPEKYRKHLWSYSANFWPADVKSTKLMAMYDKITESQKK

Protein translocase subunit SecA (Escherichia coli (strain K12)), sequence (P10408 whole entry): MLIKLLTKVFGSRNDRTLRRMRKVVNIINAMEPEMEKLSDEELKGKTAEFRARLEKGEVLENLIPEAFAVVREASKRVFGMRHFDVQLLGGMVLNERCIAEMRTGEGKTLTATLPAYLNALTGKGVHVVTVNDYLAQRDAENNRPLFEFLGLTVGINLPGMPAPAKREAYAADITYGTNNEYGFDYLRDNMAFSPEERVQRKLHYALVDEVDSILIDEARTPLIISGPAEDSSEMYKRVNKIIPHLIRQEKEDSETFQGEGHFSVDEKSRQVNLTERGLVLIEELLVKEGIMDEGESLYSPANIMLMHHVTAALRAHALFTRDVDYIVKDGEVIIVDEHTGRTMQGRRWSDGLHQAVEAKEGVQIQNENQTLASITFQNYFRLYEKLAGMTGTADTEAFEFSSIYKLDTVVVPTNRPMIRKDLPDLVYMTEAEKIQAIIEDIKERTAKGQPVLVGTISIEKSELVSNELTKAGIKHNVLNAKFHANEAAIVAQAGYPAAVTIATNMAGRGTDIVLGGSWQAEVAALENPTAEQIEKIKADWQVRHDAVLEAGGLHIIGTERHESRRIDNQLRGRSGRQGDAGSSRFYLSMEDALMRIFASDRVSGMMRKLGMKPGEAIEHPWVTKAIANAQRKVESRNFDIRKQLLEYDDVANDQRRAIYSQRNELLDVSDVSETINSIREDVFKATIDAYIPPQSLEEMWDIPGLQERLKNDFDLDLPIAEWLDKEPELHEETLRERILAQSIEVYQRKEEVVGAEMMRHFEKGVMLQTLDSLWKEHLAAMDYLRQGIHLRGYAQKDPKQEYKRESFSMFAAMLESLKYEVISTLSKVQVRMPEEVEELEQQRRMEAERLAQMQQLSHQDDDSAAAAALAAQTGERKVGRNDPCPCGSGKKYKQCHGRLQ
Sialic acid-binding Ig-like lectin 9 (Homo sapiens), sequence (Q9Y336 whole entry): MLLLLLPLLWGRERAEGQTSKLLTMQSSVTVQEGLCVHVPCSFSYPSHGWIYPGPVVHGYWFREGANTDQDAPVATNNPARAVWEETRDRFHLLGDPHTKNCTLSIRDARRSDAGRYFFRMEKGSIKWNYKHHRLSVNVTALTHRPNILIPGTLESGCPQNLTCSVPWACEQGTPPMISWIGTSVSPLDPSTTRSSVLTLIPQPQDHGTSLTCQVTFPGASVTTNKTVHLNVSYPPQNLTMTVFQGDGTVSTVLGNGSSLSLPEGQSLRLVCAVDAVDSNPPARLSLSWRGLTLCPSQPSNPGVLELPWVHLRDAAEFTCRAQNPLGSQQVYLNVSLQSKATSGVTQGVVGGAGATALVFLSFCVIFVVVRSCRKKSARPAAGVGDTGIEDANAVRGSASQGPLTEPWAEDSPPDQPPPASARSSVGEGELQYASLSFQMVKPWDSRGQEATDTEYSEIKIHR

Row | SMILES | Percent Effect [1] | Percent Effect [2] | Percent Effect [3] | Percent Effect [4] | Percent Effect [5] | Percent Effect [6] | Percent Effect [7] | Percent Effect [8] | Percent Effect [9] | Percent Effect [10] | Percent Effect [11]
1 | COCCNC(=O)C[C@@H]1COC[C@H]2CN(C(=O)c3cnccn3)C[C@@H]12 | -0.696% | 8.22% | -4.71% | 7.09% | 6.15% | 1.6% | 11.2% | 21.4% | 9.38% | 13.6% | -3.17%
2 | Cc1cc(C(F)(F)F)nn1CC(C)C(=O)Nc1ccncc1 (configuration not stated) | -6.4% | 6.67% | -0.198% | 8.65% | 0.786% | -2.64% | 10.9% | 19.9% | 1.06% | -12.8% | -5.12%
3 | Cc1ccc(C(=O)N2CCc3c(CNS(C)(=O)=O)cncc3C2)o1 | 3.13% | 2.67% | 5.83% | 1.5% | -6.37% | -55% | 8.72% | 4.16% | 3.12% | 5% | -7.04%
4 | CCc1nc(C(=O)NCc2ccc(N3CCNC(=O)C3)c(F)c2)c[nH]1 | 2.33% | 18.9% | -4.78% | 31.7% | 4.63% | -3.81% | 20% | 13.4% | 5.82% | 12.2% | -2.24%
5 | Cc1ccc(C2COCCN2C(=O)c2ccc(CN(C)C)cc2)o1 (configuration not stated) | -0.657% | -5.33% | -1.26% | 2.6% | -1.85% | 2.08% | 4.01% | 0.868% | 1.64% | 1.24% | -0.0158%
6 | COc1ccc(OCc2nc(C(=O)N3CC[C@H](O)[C@@H](O)C3)co2)cc1 | -5.04% | 2.7% | -0.405% | 4.91% | -3.09% | -0.476% | 12.8% | -0.834% | 6.88% | 12.2% | -4.44%
7 | O=C([C@H]1CN(CCc2ccccc2)C[C@H]2OCC[C@@H]12)N1CCCO1 | -5.74% | 18.7% | -7.7% | -0.861% | 6.37% | -46.1% | 11.6% | 4.24% | 2.08% | 15% | -7.28%
8 | Cc1ccoc1C(=O)N1C[C@H]2CCC[C@@]2(COCc2ccncc2)C1 | -1.22% | 18.2% | -2.61% | 3.02% | 2.66% | -3.23% | -2.44% | 1.6% | 5.29% | 11.5% | -4.37%
9 | CCc1nc(NCCCn2cccn2)c2c(n1)c(C)nn2C | -3.56% | 20% | -0.746% | 2.66% | 0.197% | -0.528% | 17.6% | 8.9% | 6.35% | 12.8% | -12.1%
10 | Cc1cc(CN(C)C(=O)NC(C)c2nncn2C)no1 (configuration not stated) | -1.93% | 15.3% | -8.88% | 15.4% | 2.43% | 35.8% | 22.6% | -0.22% | 3.16% | 10.3% | 72%
11 | Cc1cc(F)ccc1OC1(C(=O)O)CCN(Cc2cccnc2N)CC1 | -6.33% | 5.33% | -1.53% | 2.08% | -3.02% | -0.521% | 5.93% | 0.568% | 6.01% | 11.1% | 1.09%
12 | Cc1nn(C)c(N2CCOCC2)c1CNC1CCN(C(C)(C)C)CC1 | -2.55% | 20.2% | -9.63% | -2.51% | -1.42% | -0.38% | 13.5% | 10.5% | 5.42% | 16.5% | -4.24%
13 | NC(=O)c1cnn2c1NCC(CNCCCOc1ccccc1F)C2 (configuration not stated) | -2.54% | 5.26% | 0.424% | 14.6% | 3.38% | -1.15% | 0.167% | 2.29% | 9.31% | 12.2% | -10.9%
14 | Cn1cnnc1C1CCCN(C(=O)NCCc2ccccc2F)C1 (configuration not stated) | -3% | 10.4% | -0.267% | -7.57% | 5.97% | 6.53% | 6.71% | 11.1% | 3.81% | 14.1% | -9.4%
15 | Cc1cc(CN2CCC(CNC(=O)c3ccc(O)c(Cl)c3)C2)[nH]n1 (configuration not stated) | -4.67% | 2.7% | -0.362% | 22.1% | -8.7% | 2.23% | 5.24% | 4.66% | 2.15% | 11.1% | -0.611%
16 | COCCN1CCC(NCc2cccc(F)c2)C1 (configuration not stated) | -3.31% | 13% | -4.27% | 0.179% | -5.24% | -4.27% | 8.78% | 32.2% | 5.83% | 0% | -9.86%
17 | COc1ccc(C(=O)N2CCC(Nc3ccc(C)nn3)CC2)c(F)c1 | -1.36% | 1.27% | 3.77% | -1.89% | -4.21% | 2.8% | 12.7% | 25.4% | 7.29% | -2.53% | -10.7%
18 | CC(O)CN1CCN(Cc2nnc(C3CC3)o2)CC1 (configuration not stated) | -2.68% | 22.8% | -5.24% | -11.8% | 6.7% | 4.56% | 15% | -18.4% | 6.4% | 21.5% | -4.52%
19 | O=C(C1SCCc2sccc21)N1CCN(CCO)CC1 (configuration not stated) | -6.92% | 16.2% | -1.14% | 33.4% | 2.34% | 22.5% | 17.7% | 11.7% | -3.96% | 15.8% | -3.8%
20 | Cc1ccn(-c2ccccc2NCc2ncc[nH]2)n1 | -7.12% | 8.22% | -9.03% | -1.61% | 0.783% | 3.18% | 9.41% | -4.65% | 4.3% | 10% | -3.33%
21 | Cn1nc(CNC(=O)NCc2ccc(Cl)cc2)c2c1CCOC2 | -4.99% | 5.2% | 6.43% | 7.81% | 3.45% | -7.1% | -3.83% | 20.2% | 0% | -3.85% | -5.33%
22 | CCn1cnnc1CNC(=O)N1CCN(c2cccc(OC)c2)CC1 | -4.11% | 20.8% | -7.68% | 2.16% | -3.75% | -0.356% | 12.3% | 25.9% | 12.6% | 14.6% | -9.3%
